Bioassay records as filed in PubChem BioAssay.
Compounds with a hit are over-represented: about 2.8% of the library has one in this group of screens.
IP6K1 inhibitor = Primary qHTS assay for small molecule inhibitors of Inositol hexaphosphate kinase 1 (IP6K1). Inositol hexakisphosphate kinase 1 (Homo sapiens), Q92551. IP6K1 kinase, ADP-Glo luminescence, 2 h; stronger effect = lower value. activity change, % (series mostly up to about 58 µM). 0.81% of 140,000 active. AID 1645851, 2021; in the data active = activity change below about -25%; also: % is scaled to controls: 0 for no effect and ±100 for the full control effect
Target sequence (Q92551 whole entry, looked up): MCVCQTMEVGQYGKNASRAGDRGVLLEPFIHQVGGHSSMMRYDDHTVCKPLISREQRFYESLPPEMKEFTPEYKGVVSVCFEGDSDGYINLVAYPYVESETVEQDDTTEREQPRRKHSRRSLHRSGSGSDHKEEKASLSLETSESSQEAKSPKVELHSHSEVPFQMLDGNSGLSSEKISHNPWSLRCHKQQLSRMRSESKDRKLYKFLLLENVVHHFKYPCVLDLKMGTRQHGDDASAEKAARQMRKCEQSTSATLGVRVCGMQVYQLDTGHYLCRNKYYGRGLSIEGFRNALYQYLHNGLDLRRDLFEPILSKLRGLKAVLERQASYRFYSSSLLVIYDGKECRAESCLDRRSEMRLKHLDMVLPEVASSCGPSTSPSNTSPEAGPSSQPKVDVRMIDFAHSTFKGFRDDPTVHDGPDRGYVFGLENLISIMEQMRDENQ
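ADP-Glo luminescence measures ADP made by human IP6K1 during a 2 h RT reaction with ATP/IP6 (mix at 1.3 mM/130 uM); top library doses 57.5 and 19.1 uM final.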
KDM5B inh = Primary screen for KDM5B Histone Demethylases FDH-coupled qHTS; AID 1347165, 2019; Potency, µM (titrated, usually from 57.7 µM), most hits filed as inhibitors; KDM5B demethylase, FDH-coupled NADH fluorescence (FDH is formaldehyde dehydrogenase); 2.6% of 220,000 active; active = well fitted inhibition curve with a large enough effect; inconclusive = small, poorly fitted or top-dose-only effect; inactive = no such curve, though single readings can be large or run the other way; also: potency is read from the fitted curve at half-maximal effect; 0% is about no effect; nearly all actives have a fitted effect of over 70% in size
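KDM5BΔAP (200 nM final) in 50 mM HEPES pH 7.5, 0.01% Tween-20 was preincubated 10 min at RT with compound over a concentration range. Substrate mix (H3K4me3 12.5 µM, α-KG 25 µM, Fe²⁺, ascorbate, NAD⁺, FDH) was added, and NADH fluorescence change over 30 min gave dose-response curves.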
* = called active by the depositor; i = inactive; u = inconclusive; x = not tested or not shown.

SMILES | IP6K1 inhibitor | KDM5B inh
O=C(NCC1CNCCOC1)c1ccc2nc(-c3ccc(F)cc3)cn2c1 (stereo not drawn) | -1 | 28µM*
O=c1cc(N2CCOCC2)oc2c(-c3cncnc3)nccc12 | -12 | 25µM*
O=C(NCc1nnc2ccc(-c3ccc(Cl)cc3)nn12)c1cc(F)ccc1F | 16 | u
COc1cccc(CNC(=O)c2cc(-c3ccc([S+](C)(=O)[O-])cc3)nc3c2cnn3C)c1 | 7 | x
O=C(Nc1ccc(Cl)cc1)C1CC2CCC1C2 (stereo not drawn) | x | i
COc1ccc2[nH]c(C(=O)N3CCCCCNC(=O)[C@@H]4CCC[C@@H]43)cc2c1 | 0 | 28µM*
COc1ccccc1N1CCN(C(=O)CCSCc2ccccc2F)CC1 | -16 | i
CCNc1nc(-c2ccc(NC(=O)CC)cc2)cs1 | x | i
CCOc1ccccc1NC(=O)Cc1nc(-c2ccccc2)oc1C | x | i
COc1ccc(Nc2ccnc(N3CCCC(C(=O)NC(C)C)C3)n2)cc1 (stereo not drawn) | 1 | x
CNc1ccc(C)cc1C(=O)NC(C(=O)O)c1c(C)n[nH]c1C (stereo not drawn) | -9 | 32µM*
CC#CCn1cc2c3c(cccc31)[C@H](CC(C)C)N[C@H](C(=O)NCCNC(C)=O)C2 | 9 | 32µM*
BrC(/C=N/N(c1ccccc1)c1ccccc1)=C/c1ccccc1 | x | i
CCOc1ccc(CNC(=O)C2CCN(c3nc4c(C)cc(C)cc4s3)CC2)cc1 | x | i
COc1ccc(Cc2nc3nccc(-c4ccsc4)n3n2)cc1 | -11 | i
COc1cccc(C(=O)NC2CCN(c3nnc4ccccn34)CC2)c1 | 8 | 28µM*
Cc1nn2c(NCCc3ncc[nH]3)cc(-c3ccccc3)nc2c1C | -1 | 32µM*
COCCn1cc2c3c(cccc31)CN(C(=O)COc1cccc(C)c1)CC2 | 9 | 32µM*
CC1(C)Cc2c(ccc3ccccc23)C(CCl)N1 (stereo not drawn) | x | i
COC(=O)CC1C(=O)NCCN1C(=O)c1n[nH]c2c1CCCC2 (stereo not drawn) | -8 | i
COCCNC(=O)c1nc(-c2ccc(Cl)cc2)c2ccccn12 | 0 | 35µM*
CCN(Cc1ccccc1)Cc1cc(=O)oc2ccc(C)cc12 | x | i
S=C(NCCc1ccccc1)NC1CCCc2ccccc21 (stereo not drawn) | x | i
O=C(C[C@H]1NC(=O)c2ccccc2NC1=O)Nc1nnc(C2CC2)s1 | 26 | i
CCOc1ccc(Cl)cc1C1CC(=O)Nc2cc(OC)c(OC)c(OC)c21 (stereo not drawn) | -7 | i
SMILES | IP6K1 inhibitor | KDM5B inh
Cc1cccc2[nH]c(CN(C)C(=O)c3ccc(CCC(C)(C)O)cc3)nc12 | -8 | i
COc1ccc(OC)c(CN2CCNc3cnc(Nc4cccnc4)cc3C2)c1 | 13 | 25µM*
Cc1ccc(C(=O)N/N=C2/CC(C)CC(C)(C)C2)c(C)c1 (stereo not drawn) | x | i
CC(C)c1cc(C(=O)N2CCC(C(N)=O)CC2)c2ccccc2n1 | x | i
COc1ccc(-c2ncc(CN3CCOC(c4cccnc4)C3)cn2)cc1 (stereo not drawn) | 5 | 22µM*
Cc1cc(C)c([S+](=O)([O-])c2nnn3c2nc(N2CCOCC2)c2ccccc23)c(C)c1 | -6 | u
Cc1noc(C)c1-c1cc2c(cc(C)n2CCN(C)C)c(-c2cccc(O)c2)n1 | -13 | i
COCc1noc(CN2CCN(C)C3(CCC(=O)N(CC4CC4)CC3)C2)n1 (stereo not drawn) | -1 | u
CC(C)Oc1cccc2c1c(NC(=O)CN1CCCC1=O)nn2-c1cccc(F)c1 | 10 | i
COCCOc1ccc(C(=O)N[C@@H]2CN(C(=O)Nc3cccc(C#N)c3)CCC[C@H]2O)cc1 | 12 | i
CN1CCSc2ccc(C(=O)NCc3ccccc3)cc21 | -10 | u
O=[S+]([O-])(c1ccncc1)c1nnn2c1nc(N1CCC(F)CC1)c1ccccc12 | 9 | i
CCCOc1nccnc1NC1CCN(S(=O)(=O)CC)CC1 | -2 | 28µM*
Cn1ccc2c(-c3cc(NCCO)nc(N)n3)ccnc21 | 38 | 28µM*
Cc1cccc(-c2noc(CN(C(C)C)S(=O)(=O)c3ccc(Br)cc3)n2)c1 | -19 | u
O=C(O)c1ccc(-c2ncc3cnc(-c4ccccc4)cn23)cc1 | -1 | u
COc1ccc2[nH]c(C(=O)N3C[C@@H](CO)[C@H](c4ccncc4)C3)cc2c1 | -10 | 32µM*
COc1ccc(OC2CCN(C(C)=O)CC2)c(C(=O)NCc2csc(C(C)C)n2)c1 | -4 | u
O=C(NCC1Cn2cccc2CN1Cc1ccccc1)c1n[nH]c2ccccc12 (stereo not drawn) | -15 | 14µM*
O=C(c1ccccc1Cl)N1CCN(c2nc3ncccc3o2)CC1 | 6 | 20µM*
O=C(NCCc1cccnc1)c1ccccc1Cl | x | i
Cn1cnc2cc(-c3ccc(F)cc3)cc(C(=O)NCCN3CCOCC3)c21 | 54 | u
CC(NC(=O)COc1ccccc1)C(=O)N1CCN(c2ccccn2)CC1 (stereo not drawn) | -1 | 22µM*
Cc1nnc(NC(=O)CCc2ccc(-c3ccccc3)o2)s1 | x | i
CC(C)(C)C(=O)N1N=C(c2ccc3c(c2)OCO3)CC1c1ccc2nccnc2c1 (stereo not drawn) | x | i
SMILES | IP6K1 inhibitor | KDM5B inh
COc1cnc(CSc2nc(C)cc(C)n2)cc1OCC(=O)N1CCc2ccccc21 | x | i
Cc1cn2nc(C(=O)NC3CCc4ccccc43)cc2c(N2CCCC2)n1 (stereo not drawn) | -3 | 14µM*
CN(C)c1nc2c(c(=O)[nH]1)CCN(Cc1ccc(F)cc1)CC2 | 1 | i
Cc1ccc(C)c(-c2cc3c(=O)n(CCNC(=O)c4ccccc4F)ccn3n2)c1 | -7 | i
CCn1c(CSc2n[nH]c(-c3ccccc3)n2)nc2cc(S(=O)(=O)N3CCCCC3)ccc21 | x | i
Cc1ccnn1CCC(=O)Nc1nn(C)c2cccc(N3CCOCC3)c12 | 13 | 28µM*
O=C1CO[C@H]2CN(c3nccc(C(F)(F)F)n3)C[C@H]2N1Cc1ccc(F)cc1 | -3 | i
O=C(Nc1ccc(Br)cc1F)c1ccc2nc(N3CCCCC3)sc2c1 | x | i
CCc1nc2c(c(-c3ccc(Cl)cc3)n1)CCN(CC1CC1)CC2 | -1 | 28µM*
COc1ccc(-c2cc3nc4c(c(=O)n3[nH]2)CN(C(=O)c2ccc(Cc3c(C)noc3C)o2)CC4)cc1 | 14 | 28µM*
